The source of these data is PubChem BioAssay (Tox21).

Where “and” joins values, the source holds several entries; their conditions need not be identical. Identical values can stand only once. Inconclusive results are not listed. Unmarked numbers belong to inactive results. Calls of active or inactive are those of the source. Unless noted, calls come from the whole dose curve; as a rule, active = well fitted cell-killing curve with a large enough effect in the repeat runs; inconclusive = weak or mixed curves, or effect the other way; inactive = no such curve, though single readings can be large or run the other way.
% is set by controls: 0 for no effect and ±100 for the full control effect; potency is the fitted concentration of half-maximal effect.

In one assay the target is Bile acid receptor (Homo sapiens) (UniProt Q96RI1). Kind of assay: qHTS assay to identify small molecule antagonists of the farnesoid-X-receptor (FXR) signaling pathway (AID 743217; active = well fitted inhibition curve with a large enough effect in the signal ratio in the repeat runs, not every such curve was filed as active; the % refers to the signal ratio). The following applies: HEK293T FXR-UAS-bla, beta-lactamase ratio, CDCA-stimulated, 16 h; series mostly up to 62.6 µM; activity change, negative = inhibition: at the top concentration. The procedure, abridged: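 Test compounds are pin-transferred onto FXR-bla HEK 293T cells, then chenodeoxycholic acid is added at 50 uM final. After 16 h at 37 °C, LiveBLAzer B/G substrate is applied for 2 h at room temperature and fluorescence read.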
Sequence of Bile acid receptor (Homo sapiens) (Q96RI1 whole entry, looked up): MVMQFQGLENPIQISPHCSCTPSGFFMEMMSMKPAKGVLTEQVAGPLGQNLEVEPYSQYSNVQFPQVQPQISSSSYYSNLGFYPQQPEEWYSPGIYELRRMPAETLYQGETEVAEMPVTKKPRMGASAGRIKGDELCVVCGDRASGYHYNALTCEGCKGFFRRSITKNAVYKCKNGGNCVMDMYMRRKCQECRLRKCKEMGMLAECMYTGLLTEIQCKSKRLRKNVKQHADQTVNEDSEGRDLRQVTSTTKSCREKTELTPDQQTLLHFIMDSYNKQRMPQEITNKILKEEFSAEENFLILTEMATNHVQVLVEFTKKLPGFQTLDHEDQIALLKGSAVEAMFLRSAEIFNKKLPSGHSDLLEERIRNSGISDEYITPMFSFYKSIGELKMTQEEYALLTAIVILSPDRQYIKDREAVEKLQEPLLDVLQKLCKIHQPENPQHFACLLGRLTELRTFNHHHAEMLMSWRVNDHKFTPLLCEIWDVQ
(In qHTS, concentration-response curves come from the screen itself.)
In the case of `C[C@H](CCC(=O)O)[C@H]1CC[C@H]2[C@@H]3CC[C@@H]4C[C@H](O)CC[C@]4(C)[C@H]3CC[C@]12C`, the “activity change, negative = inhibition” value was -0.2%. On to `CC(C)(C)C(=O)OCOC(=O)[C@@H]1N2C(=O)[C@@H](NC(=O)[C@H](N)c3ccccc3)[C@H]2SC1(C)C`, for which the “activity change, negative = inhibition” value is 0.687%. Turning to `Clc1ccc2cc3ccccc3cc2c1`, the “activity change, negative = inhibition” value was -6.13%. Regarding `CC(=O)N1CCN(c2ccc(OC[C@H]3CO[C@](Cn4ccnc4)(c4ccc(Cl)cc4Cl)O3)cc2)CC1`, the Potency was 43.6 µM (active). `Cc1[nH]cnc1C[C@H]1CCc2c(C)c3ccccc3n2C1=O`: the “activity change, negative = inhibition” value is -3.07%. Same read-out and setting: the result for `NNc1nc(-c2ccc(N)cc2)cs1` reads -0.652%; that for `CCCCCCCCOc1ccccc1C(=O)Nc1ccc(C(=O)OCC[N+](C)(CC)CC)cc1`, 1.56%.

Tested on in the next assay: not listed separately
The experiment in a line: qHTS assay to identify small molecule agonists of the farnesoid-X-receptor (FXR) signaling pathway - cell viability counter screen (AID 743218). Note: nearly all actives have a fitted effect of over 45% in size. The settings on record: FXR-bla HEK293T viability, CellTiter-Glo luminescence, 16 h; series mostly up to 62.6 µM; viability change, negative = cytotoxic: at the top concentration. The procedure, abridged:
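Quantitative HTS counter screen measuring ATP-based viability via CellTiter-Glo luminescence in HEK 293T cells carrying a UAS-driven beta-lactamase reporter, after 16 h compound exposure at 37 C.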
On to `NC(=O)CC[C@@H]1NC(=O)[C@H](Cc2ccccc2)NC(=O)[C@H](Cc2ccc(O)cc2)NC(=O)CCSSC[C@@H](C(=O)N2CCC[C@H]2C(=O)N[C@@H](CCCN=C(N)N)C(=O)NCC(N)=O)NC(=O)[C@H](CC(N)=O)NC1=O`, for which the “viability change, negative = cytotoxic” value was -4.73%.

As for `C=CC(=O)OCCn1c(=O)n(CCOC(=O)C=C)c(=O)n(CCOC(=O)C=C)c1=O`, the Potency was 24.5 µM (active). Consider `CCCCCCCCCCCC(=O)NCCCN(C)C`, for which the Potency is 34.7 µM (active). In the case of `CCCCCCCC[P+](CCCCCCCC)(CCCCCCCC)CCCCCCCC`, the Potency was 8.65 µM (active). Regarding `CCCC(c1cc(C(C)(C)C)c(O)cc1C)c1cc(C(C)(C)C)c(O)cc1C`, the Potency is 12.5 µM (active). The same measure, in the same setting: in the case of `CC/C(=C(\c1ccc(O)cc1)c1ccc(OCCN(C)C)cc1)c1ccccc1` it was 15.5 µM (active).

Consider `C[C@@H](NCCCc1cccc(C(F)(F)F)c1)c1cccc2ccccc12`, for which the Potency was 29.8 µM (active). Turning to `Oc1cccc(-c2c3nc(c(-c4cccc(O)c4)c4ccc([nH]4)c(-c4cccc(O)c4)c4nc(c(-c5cccc(O)c5)c5ccc2[nH]5)CC4)C=C3)c1`, the Potency was 21.1 µM (active).

As to `CC(C)(C)C(=O)OCOC(=O)[C@@H]1N2C(=O)[C@@H](NC(=O)[C@H](N)c3ccccc3)[C@H]2SC1(C)C`, the “viability change, negative = cytotoxic” value is -1.65%. With `O=C(Oc1cccc2cccnc12)c1ccccc1`, the Potency is 9.44 µM (active). As to `CCCCC(CC)CN=C(N)NC(N)=NCCCCCCN=C(N)NC(N)=NCC(CC)CCCC` (stereo unspecified), the Potency was 13.3 µM (active). As to `CN(C)c1ccc(C2(c3ccc(N(C)C)cc3)OC(=O)c3cc(N(C)C)ccc32)cc1`, the “viability change, negative = cytotoxic” value was -7.92%. As to `CC(=O)N1CCN(c2ccc(OC[C@H]3CO[C@](Cn4ccnc4)(c4ccc(Cl)cc4Cl)O3)cc2)CC1`, the Potency is 49 µM (active). As for `C=CC(=O)OCC(CO)(COCC(COC(=O)C=C)(COC(=O)C=C)COC(=O)C=C)COC(=O)C=C`, the Potency is 4.31 µM (active). `NNc1nc(-c2ccc(N)cc2)cs1`: the Potency was 6.92 µM (active). As to `CC(C)c1ccc2c(c1)CC[C@H]1[C@](C)(CN)CCC[C@]21C`, the Potency was 12.3 µM (active). With `[Cl][Bi]([Cl])([c]1ccccc1)([c]1ccccc1)[c]1ccccc1`, the Potency is 5.46 µM (active).

As for `Cc1cc(CCN2CCN(c3nsc4ccccc34)CC2)cc2c1NC(=O)CC2(C)C`, the Potency is 21.9 µM (active). Consider `Oc1cc2ccccc2c2ccccc12`, for which the Potency is 11 µM (active). Same read-out and setting: the result for `C=CC(=O)OCC(CO)(COC(=O)C=C)COC(=O)C=C` reads 19.6 µM (active) and 17.4 µM (active). Take `C[n+]1cc2c3c(ccc2c2ccc4cc5c(cc4c21)OCO5)OCO3`: the Potency was 1.46 µM (active). On to `COc1ccc(C(=O)/C(Br)=C\C(=O)O)cc1`, for which the “viability change, negative = cytotoxic” value is -18.4%. For the compound `CCN(Cc1cccnc1)C(=O)c1cccc(Cl)c1[C@]1(C)C(=O)N(Cc2ccc(OC)cc2OC)c2ccc(Cl)cc21`, the Potency was 3.63 µM (active). Still for that read-out and setting: in the case of `CS(=O)(=O)CCNCc1ccc(-c2ccc3ncnc(Nc4ccc(OCc5cccc(F)c5)c(Cl)c4)c3c2)o1` it was 10.6 µM (active); in that of `CN(C)C(=O)C1(N2CCCCC2)CCN(CC[C@@]2(c3ccc(Cl)c(Cl)c3)CN(C(=O)c3ccccc3)CCO2)CC1`, 16.2 µM (active); in that of `CCCCCCCCCCCCc1ccc(O)cc1`, 34.7 µM (active). Take `CCCCCCCCOc1ccccc1C(=O)Nc1ccc(C(=O)OCC[N+](C)(CC)CC)cc1`: the “viability change, negative = cytotoxic” value is -29.6%.

Consider `CC(C)(C)C(=O)OCOC(=O)C1N2C(=O)CC2S(=O)(=O)C1(C)C` (stereo unspecified), for which the “viability change, negative = cytotoxic” value is 2.31%. Turning to `O=S1(=O)CC(Cl)(Cl)C(Cl)(Cl)C1`, the Potency is 5.49 µM (active).
